Source: PubChem (NMMLSC)
AGP1-GFP MLPCN: alters AGP1-GFP fluorescence in TOR pathway yeast screen; S. cerevisiae AGP1-GFP multiplex flow cytometry, 3 h; GFP as percent of DMSO wells; GFP response vs DMSO, % at 10 µM; actives 0.02% (n = 320,000);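 active = GFP response relative to DMSO above a set limit, near screen average plus 3 SD, cut at about 150% in these data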;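 note: median GFP channel fluorescence of the gated AGP1 strain per well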
MEP2-GFP yeast: alters MEP2-GFP fluorescence in TOR pathway yeast screen; S. cerevisiae MEP2-GFP strain, flow cytometry GFP, 3 h; 100% = DMSO control level; GFP response vs DMSO, % at 10 µM; actives 0.51% (n = 330,000); AID 2016;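 active = GFP response versus DMSO above a set limit, roughly screen mean plus 3 SD, cut at about 180% in these data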;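 note: median GFP fluorescence of the barcode-gated MEP2-GFP cells per well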
RPL19A-GFP yeast: modulators of TOR pathway RPL19A-GFP in S. cerevisiae | S. cerevisiae RPL19A-GFP strain, flow cytometry, 3 h; active compounds read low | percent response vs DMSO, % at 10 µM | actives 0.3% (n = 330,000);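 active = percent response vs DMSO below 50%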;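 note: median channel GFP fluorescence of the barcoded RPL19A-GFP strain; ratio of sample median GFP to plate DMSO average so 100% = DMSO; lower means less RPL19A-GFP as with rapamycin TOR inhibition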
LAP4 TOR yeast: alters LAP4-GFP fluorescence in TOR pathway yeast screen; GFP response vs DMSO, % at 10 µM; S. cerevisiae LAP4-GFP multiplex, flow cytometry GFP, 3 h; median GFP as percent of DMSO wells; actives 0.34% (n = 320,000); AID 2023;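 active = GFP response vs DMSO above a set limit, about the screen mean plus 3 SD, cut at about 150% in these data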
CIT2-GFP yeast: modulators of TOR pathway CIT2-GFP in S. cerevisiae. AID 2029. S. cerevisiae CIT2-GFP strain, flow cytometry, 3 h; 100 means same as DMSO wells. GFP response vs DMSO, % at 10 µM. actives 0.065% (n = 320,000);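 active = GFP response relative to DMSO above a set limit, near the screen mean plus 3 SD, cut at about 150% in these data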;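 note: ratio of well median GFP fluorescence to mean of DMSO wells on the plate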
LAP4 cherry2: yeast LAP4-GFP modulation, second cherry pick | AID 2621 | GFP response vs DMSO, % at 10 µM | actives 20% (n = 590) | S. cerevisiae LAP4-GFP strain, flow cytometry GFP, 3 h | shares compounds with LAP4 TOR yeast;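 active = GFP signal as percent of the solvent control above about 150%, meaning raised reporter expression, limit read from the data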;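 note: ratio of well median GFP fluorescence to plate DMSO mean so 100% = DMSO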
MEP2-GFP pick2: reconfirmed MEP2-GFP TOR pathway modulator in yeast. shares compounds with LAP4 TOR yeast. S. cerevisiae MEP2-GFP strain, flow cytometry GFP, 3 h. GFP response vs DMSO, % at 10 µM. actives 10% (n = 590);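 active = GFP signal above 150% of the solvent control wells, that is a rise of more than half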;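 note: median channel GFP fluorescence of all gated yeast cells per well; ratio of median GFP to plate DMSO average so 100% = DMSO level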
RPL19A GFP CP2: yeast RPL19A-GFP TOR reporter modulation, second cherry pick | shares compounds with LAP4 TOR yeast | actives 3% (n = 590) | S. cerevisiae RPL19A-GFP strain, flow cytometry GFP, 3 h; active compounds read low; 100% means same as DMSO wells | GFP response vs DMSO, % at 10 µM;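 active = under 65% GFP response relative to DMSO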;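 note: median GFP channel fluorescence per well over the all cells gate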
CIT2-GFP pick2: yeast CIT2-GFP TOR reporter modulation, second cherry pick | shares compounds with LAP4 TOR yeast | S. cerevisiae CIT2-GFP strain, flow cytometry GFP, 3 h; DMSO control wells read 100% | GFP response vs DMSO, % at 10 µM | actives 8% (n = 590) | AID 2624;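 active = GFP response vs DMSO above about 150%, limit read from the data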;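 note: median green fluorescence per well over all gated yeast cells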
AGP1 GFP CP2: yeast AGP1-GFP TOR reporter modulation, second cherry pick; shares compounds with LAP4 TOR yeast; S. cerevisiae AGP1-GFP strain, flow cytometry GFP, 3 h; percent response vs DMSO, % at 10 µM; 590 tested, under 10 active; AID 2643;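 active = over 150 percent of DMSO response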;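 note: median GFP channel fluorescence over all cells without mother daughter split; sample median GFP divided by mean DMSO control so 100% equals DMSO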
Yeast autofluor: yeast s288c autofluorescence artifact, counter-screen; shares compounds with LAP4 TOR yeast; S. cerevisiae s288c, 520 nm autofluorescence, flow cytometry, 3 h; active compounds read high; zero means same as solvent-only cells; fluorescence change (kMESF span) at 33 µM; 610 tested, under 10 active; AID 2757;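 active = fluorescence span over the dose series, or activity score, above about 33, limit read from the data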
Yeast autofl DR: counter-screen for autofluorescence of TOR hits in yeast s288c; AID 488829; 110 tested, under 10 active; fluorescence change (span) at 33 µM; S. cerevisiae s288c parental, compound autofluorescence, flow cytometry, 3 h; shares compounds with LAP4 TOR yeast;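 active = fluorescence change span, or the activity score built from it, above 25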
TORC1 bypass: wildtype yeast growth loss with TORC1 bypass cells unaffected. shares compounds with LAP4 TOR yeast. S. cerevisiae BY4741 spot growth rating, 48-72 h; active compounds read low. growth rating (0-3) at 30 µM. 120 tested, under 10 active. AID 504456;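 active = growth rating at most 1 for wild type yeast while the TORC1 bypass strain still grows fully, rated 3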
Active calls of the source: *; / = not tested or not shown. Only some compounds are listed: those with a hit (about 0.93% of all), similar ones and a draw of the others.

SMILES	AGP1-GFP MLPCN	MEP2-GFP yeast	RPL19A-GFP yeast	LAP4 TOR yeast	CIT2-GFP yeast	LAP4 cherry2	MEP2-GFP pick2	RPL19A GFP CP2	CIT2-GFP pick2	AGP1 GFP CP2	others
CNc1nc(N)c([N+](=O)[O-])c(Nc2ccccc2)n1	/	/	/	/	/	/	/	/	/	/	Yeast autofl DR=0.63;TORC1 bypass=3
CCCCC(=O)NC(=S)NNC(=O)CCc1ccccc1	102.4	109.2	101.0	150.5*	108.8	139.4	104.8	104.0	123.3	96.5	Yeast autofluor=0.4
CSc1nc(C)cc(-c2cc(C(=O)Nc3ccccc3)on2)n1	87.3	88.8	96.1	113.1	92.6	105.8	114.8	101.9	99.5	96.9
CC1CCN(C(=O)C(=O)c2cn(CC(=O)N3CCCC3)c3ccccc23)CC1	103.7	114.4	95.5	100.9	159.4*	99.2	101.3	98.5	109.9	96.7
COc1ccc(OC)c(NC(=O)C2CCCN2C(=O)NC2CCCCC2)c1 (stereo unspecified)	100.8	114.4	96.5	102.0	102.6	/	/	/	/	/
COc1cc2c(cc1OC)C(c1ccc(-c3ccccc3Cl)o1)=NCC2	99.5	102.7	100.4	109.0	98.8	/	/	/	/	/
C#CCSc1nnnn1-c1ccc(Br)c(C)c1	97.3	102.1	101.1	100.4	97.3	/	/	/	/	/
CC(C)Oc1ccccc1C1CC(=O)Nc2cc3c(cc21)OCCO3 (stereo unspecified)	97.2	104.4	100.9	98.2	95.5	/	/	/	/	/
O=C(OCC(=O)N1CCN(C(=O)c2ccco2)CC1)c1cc(-c2cccc(Br)c2)nc2ccccc12	125.9	124.7	66.1	162.2*	121.2	/	/	/	/	/	Yeast autofluor=0.1;Yeast autofl DR=0.08;TORC1 bypass=3
COc1cc(NC(=O)c2ccccc2[N+](=O)[O-])ccc1NC(=O)c1cc2ccccc2o1	105.7	118.4	106.4	108.3	107.1	/	/	/	/	/	Yeast autofluor=0.1
COc1ccc(-c2nnc(NC(=O)c3ccc([N+](=O)[O-])o3)o2)c(OC)c1	93.3	102.6	96.6	117.2	95.3	/	/	/	/	/
CCCc1nnc(NC(=O)c2c(O)c3cccc4c3n(c2=O)CCC4)s1	64.3	80.9	51.4	97.8	80.3	107.2	132.8	49.9*	127.9	47.1	Yeast autofluor=3.84
CSc1ccc(NC(=O)N2CCC(C(=O)c3ccc(F)cc3)CC2)cc1	95.2	84.5	98.2	100.3	98.8	/	/	/	/	/
O=C(CCS(=O)(=O)c1ccccc1)NNC(=O)COc1ccc(F)cc1	96.9	109.8	99.1	99.4	123.9	/	/	/	/	/
Cc1cccc(OCCN2CSC(=S)N(C)C2)c1	103.3	99.5	84.3	159.6*	83.2	/	/	/	/	/	Yeast autofluor=0.3
Cc1c(NC2=C(Cl)C(=O)N(c3ccccc3)C2=O)c(=O)n(-c2ccccc2)n1C	98.6	96.9	97.3	142.7	95.4	/	/	/	/	/	Yeast autofluor=0.4
O=S(=O)(c1ccc(F)cc1)c1snnc1-c1ccccc1	100.4	100.2	93.1	131.4	/	122.2	96.1	97.2	108.5	93.8
NC(=O)CC12CC3CC(C1)CC(CC(N)=O)(C3)C2	105.1	101.2	98.7	101.4	97.7	/	/	/	/	/
O=C(c1ccc(Cn2c(=O)[nH]c3ccccc3c2=O)cc1)N1CCN(c2ccc(Cl)cc2)CC1	101.8	109.5	99.7	99.8	100.1	/	/	/	/	/
Cc1cc(-c2cc(C(=O)NC3CCCC3)on2)nc(NC2CCCC2)n1	82.3	85.5	91.7	134.9	85.7	/	/	/	/	/
CCN(CC(=O)Nc1ccc(Cl)c(C(F)(F)F)c1)CC(=O)NC1CCS(=O)(=O)C1 (stereo unspecified)	79.0	147.5	59.7	94.6	98.6	99.0	103.2	102.8	98.4	98.4
Cc1ccc(C)c(N2CCN(c3ccc4cc(S(=O)(=O)N5CCCCC5)ccc4n3)CC2)c1	94.1	96.8	96.1	90.2	95.6	/	/	/	/	/
C[C@H](NC(=O)c1ccco1)C(=O)N1CCCC1	85.4	91.6	93.1	80.5	88.5	/	/	/	/	/
CCC(C)c1ccc(S(=O)(=O)N2CC(=O)Nc3ccccc32)cc1 (stereo unspecified)	92.6	91.8	101.2	85.6	96.1	/	/	/	/	/
CCOC(=O)N1CCN(C(=O)Nc2ccccc2)CC1	105.8	101.4	100.8	99.8	103.0	/	/	/	/	/
SMILES	AGP1-GFP MLPCN	MEP2-GFP yeast	RPL19A-GFP yeast	LAP4 TOR yeast	CIT2-GFP yeast	LAP4 cherry2	MEP2-GFP pick2	RPL19A GFP CP2	CIT2-GFP pick2	AGP1 GFP CP2	others
COc1cccc(NC(=O)NNC(=O)c2ccc3c(c2)NC(=O)C(C)(C)O3)c1	97.2	99.1	100.9	88.1	109.3	/	/	/	/	/
CC(=O)Oc1ccc2c(c1)Oc1cc(OC(C)=O)ccc1C21OC(=O)c2ccccc21	110.8	230.2*	109.2	206.4*	164.1*	148.3	174.7*	222.2	403.3*	119.0
CCOC(=O)CCS(=O)(=O)c1nc(-c2ccccc2)cc(C(F)(F)F)n1	130.2	144.7	90.4	185.2*	98.9	/	/	/	/	/	Yeast autofluor=0.4;Yeast autofl DR=0.24;TORC1 bypass=3
O=C(/C=C/c1ccc(F)cc1)NC(=S)NNC(=O)c1cnccn1	75.0	122.3	83.0	261.1*	87.0	/	/	/	/	/	Yeast autofluor=1.41
O=C(O)c1cncc(Br)c1	111.3	111.2	102.7	102.1	112.9	/	/	/	/	/
Cn1c(=O)c2c(nc(NCc3ccco3)n2C/C=C/c2ccccc2)n(C)c1=O	100.0	96.7	97.9	105.9	94.1	/	/	/	/	/
Cc1cc2oc(C(=O)Nc3ccc(S(=O)(=O)Nc4ncccn4)cc3)cc(=O)c2cc1Cl	94.6	107.8	98.5	91.5	103.8	/	/	/	/	/
